Among all 48,000 compounds or so, about 13,000 (27%) showed an effect of 50% or more. The list shows a part of the results.
Tested on: Wolbachia pipientis
Test: Anti-Wolbachia Cell-Based Screen
Assay type: functional
Set-up: scale not given: in the data most compounds retested in dose-response had high values
Details: 5 µM

First: CS(=O)(=O)N1CCC2(CCCN(CCCc3ccccc3)C2=O)C1 (stereo unspecified)
Second: CCCS(=O)(=O)N1CCC2(CC1)CC(=O)N(CCCc1ccccc1)C2
The “Percent Effect” value of the first is higher: 8.67% for the first, 8.339% for the second.

First: Cn1ccnc1CN1C(=O)CO[C@H]2CN(CCCc3ccccc3)C[C@H]21
Second: CCS(=O)(=O)N1CC(=O)N(CCCc2ccccc2)CC(O)C1 (stereo unspecified)
The “Percent Effect” value of the first is lower: -23.58% for the first, 108.2% for the second.

Compared with `CS(=O)(=O)N1CC(=O)N(CCCc2ccccc2)CC(O)C1` (stereo unspecified), `CCCS(=O)(=O)N1CC(=O)N(CCCc2ccccc2)CC(O)C1` (stereo unspecified) is higher in “Percent Effect” value: 96.22% for the first, 106.2% for the second.

Compared with `N#Cc1cccc(NC2CC(=O)N(CCCc3ccccc3)C2)n1` (stereo unspecified), `CS(=O)(=O)N1CCC(OCCCc2ccccc2)C1` (stereo unspecified) is lower in “Percent Effect” value: -4.151% for the first, -9.606% for the second.

Compared with `CCS(=O)(=O)N1CC[C@@H]2[C@@H](CCC(=O)N2CCc2ccccc2)C1`, `CCS(=O)(=O)N1CC(=O)N(CCOc2ccccc2)CC(O)C1` (stereo unspecified) is higher in “Percent Effect” value: -12.22% for the first, 118.2% for the second.

Going from `CC(C)(C)NC(=O)N1CCN2C(=O)OCC2C1` (stereo unspecified) to `CN1CCN(C(=O)C2SCCc3sccc32)CC1` (stereo unspecified), the “Percent Effect” value rises from -12.64% to -4.064%.

Going from `CCC(C)c1csc(NC(=O)c2sc(-c3nnc[nH]3)nc2C)n1` (stereo unspecified) to `CC(C)COC(C)C(=O)NCc1ccc(F)cc1` (stereo unspecified), the “Percent Effect” value rises from -26.52% to 52.08%.

Going from `CSc1cccc(CNC(=O)C2CC(=O)N(CCN(C)C)C2)c1` (stereo unspecified) to `CC(OCC1CC1)C(=O)NCc1cccc(CN2CCCC2=O)c1` (stereo unspecified), the “Percent Effect” value falls from 8.737% to 3.012%.

First: O=C(c1nnn(-c2ccc(C(F)(F)F)cc2)n1)N1CCC(O)CC1
Second: CN(C)c1ccc(C(=O)N2CCCC2c2cnn(C)c2)nn1 (stereo unspecified)
The “Percent Effect” value of the first is lower: 4.237% for the first, 5.055% for the second.

Compared with `CC(C)[C@@H]1CN(CCOc2ccccc2)C[C@H]1NS(=O)(=O)N(C)C`, `N[C@H]1CN(CCCOc2ccccc2)C[C@@H]1C1CC1` is lower in “Percent Effect” value: 3.365% for the first, -13.64% for the second.

First: CC(C)N1CCC2(CCCN(C(=O)c3cncn3C)C2)CC1.O=C(O)C(F)(F)F
Second: CC(C)CN(C)c1ccc(C(=O)N2CCCC2c2cnn(C)c2)cn1 (stereo unspecified)
The “Percent Effect” value of the first is higher: 0.429% for the first, -4.627% for the second.

Going from `CN(C)c1cc(C(=O)N2CCCC2c2cnn(C)c2)ccn1` (stereo unspecified) to `CN(C)c1ccc(C(=O)N2CCCC2c2cnn(C)c2)cn1` (stereo unspecified), the “Percent Effect” value falls from 118.6% to 96.67%.

Going from `Cc1noc2ncc(C(=O)N3CCCC3c3cnn(C)c3)cc12` (stereo unspecified) to `CC(C)c1nc(C2CCCN2c2cnc3ccccc3n2)no1` (stereo unspecified), the “Percent Effect” value falls from 9.393% to -9.022%.

Going from `COc1cccc(OC2CN(C(=O)Cn3nc4ccccc4n3)C2)c1` to `COc1ccc(C2CCCN2c2cnc3ccccc3n2)c(OC)c1` (stereo unspecified), the “Percent Effect” value rises from -0.01054% to 8.411%.

First: OC1(CNCCSCc2ccccc2)CCCNC1 (stereo unspecified)
Second: CCNC(=O)C1(Cc2ccc(-c3ccccc3)cc2)CCCNC1 (stereo unspecified)
The “Percent Effect” value of the first is lower: 3.749% for the first, 160.5% for the second.

First: Cc1cc(C)cc(-c2ccc(CC3(C(=O)O)CCOCC3)cc2)c1
Second: NC(=O)C1(Cc2ccc(-c3ccccc3)cc2)CCNC1 (stereo unspecified)
The “Percent Effect” value of the first is lower: 0.9737% for the first, 156.4% for the second.

Going from `O=C(NCCc1nncn1C1CC1)C1(Cc2ccccc2)CCC1` to `NC(=O)C1(Cc2ccc(-c3ccccc3)cc2)CCCNC1` (stereo unspecified), the “Percent Effect” value rises from 0.4274% to 155.7%.

Compared with `Cl.Cl.c1ccc(-c2cnc3n2CCNC32CCNCC2)cc1`, `c1ccc2nc(N3CCCC3c3nnc4n3CCCCC4)cnc2c1` (stereo unspecified) is higher in “Percent Effect” value: -2.159% for the first, 231.1% for the second.

First: Cn1c(=O)oc2ccc(Nc3ncc(C#N)cc3Cl)cc21
Second: Cc1cc(C)n(-c2ccc(N3CCC4(CC3)OCC(C)O4)nc2)n1 (stereo unspecified)
The “Percent Effect” value of the first is lower: -1.266% for the first, 14.39% for the second.

Going from `OCC(CO)Nc1cccc(C(F)(F)F)n1` to `O=C(C1CCCOC1)N(CC(F)F)c1cccc(Cl)c1` (stereo unspecified), the “Percent Effect” value rises from -11.08% to -10.1%.

Going from `Cc1ccc(N2CCC(c3nccn3Cc3cscn3)CC2)nn1` to `c1cnc2nc(N3CCc4c(ncn4C4CC4)C3)ccc2n1`, the “Percent Effect” value rises from -11.8% to 1.111%.

Going from `c1cnc2nc(N3CCCC3c3nnc4n3CCCCC4)ccc2n1` (stereo unspecified) to `Nc1cc(N2CCCC2c2cnccn2)ncn1` (stereo unspecified), the “Percent Effect” value falls from 123.3% to -4.526%.

First: Cn1c(CC2CCS(=O)(=O)C2)nnc1SCCOc1ccccc1F (stereo unspecified)
Second: CCN(C)S(=O)(=O)N1CCC(C(O)c2ccc(Cl)cc2)CC1 (stereo unspecified)
The “Percent Effect” value of the first is higher: 1.517% for the first, 1.239% for the second.

Compared with `CN(Cc1ccncc1)C(=O)Nc1cnn(CC(N)=O)c1`, `CC(C)COC(C)C(=O)NCc1ccccc1` (stereo unspecified) is higher in “Percent Effect” value: -7.922% for the first, 129.5% for the second.

First: CCOCCOC(C)C(=O)NCc1ccc(N2CCCCC2)cc1 (stereo unspecified)
Second: CC(C)COC(C)C(=O)NCc1ccc(OC(C)C)nc1 (stereo unspecified)
The “Percent Effect” value of the first is lower: -8.198% for the first, 0.7864% for the second.

For `CC(C)COC(C)C(=O)NCc1cc(F)cc(F)c1` (stereo unspecified), the “Percent Effect” value was -4.135%.

From ChEMBL document CHEMBL3988442, “University of Dundee, Small-Polar-MMV Screening Library” (2021)
